Data on 13 molecules can be found in PubChem BioAssay.

Assay [1] in a line: inhibitors of TNFa-induced NFkB p65 translocation, primary screen, imaging, HUVEC, MLSMR starter and 10KST1 sets (AID 438;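 active means inhibition above 20% together with a positive visual image hit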;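 further: compound added about 3h40 before a 20 min TNFalpha stimulation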;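 on inhibition: signal is the nuclear over cytoplasmic p65 intensity ratio per well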). The note with it: HUVEC TNFa-induced p65 nuclear translocation; cell count: measured here: nuclei count (cytotoxicity indicator), at 2.08 µM; inhibition: at 2 µM, stronger effect = higher value, 0% TNFa-plus-vehicle, 100% no-TNFa wells.
Assay [2] is described as follows: reduction of polyQ htt aggregates in cells – imaging, exon1htt(103Q)mCFP cells, high-content imaging, primary screen (AID 483;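 active means visual image review flags a hit and inhibition of aggregation exceeds 20%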;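 further: compound exposure lasted 3 days before fixation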;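 on nuclei count: percent of the per-plate median nuclei count of sample wells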). The note with it: exon1htt(103Q)mCFP cell line, aggregate imaging, at 2 µM; inhibition of aggregation: stronger effect = higher value; nuclei count: measured here: cell count, toxicity.
The nature of assay [3]: endothelial E-selectin expression blockers – imaging, HUVEC, immunofluorescence, MLSMR starter and 10KST1 sets, primary screen (AID 487;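 active means visually confirmed hit in the image check and inhibition above 20%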;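 on inhibition: signal is fraction of cell area covered by stained E-selectin grains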;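 on nuclei count: 100% = median nuclei count of all wells on the same plate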). The note with it: HUVEC TNFalpha-induced E-selectin immunofluorescence imaging, at 2 µM; inhibition: stronger effect = higher value; nuclei count: measured here: cell number, toxicity.
Assay [4] addresses Voltage-gated potassium channel subunit beta-2 (Rattus norvegicus) (UniProt P62483). Briefly: inhibitors of rat Kvbeta2 reductase activity – biochemical, NADPH fluorescence, primary screen (AID 622;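 active means fluorescence slope higher than the sample average by over 3 SD, cut at about -0.22 in these data, passing the limit was not always enough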;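 further: slope of raw intensity against log time taken from 70 to 1610 s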). The note with it: recombinant KvBeta, 4-cyanobenzaldehyde reduction, at 10 µM, stronger effect = higher value.
Assay [5] shares this target. Briefly: enhancers of rat Kvbeta2 NADPH turnover – biochemical, NADPH fluorescence, primary screen (AID 623;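 active means NADPH fluorescence slope more negative than the mean of all samples by about 3 SD, 99.7% confidence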;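 further: fluorescence intensity change per second fitted from 20 to 320 s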). The note with it: Recombinant KvBeta, NADPH fluorescence decrease slope, 10 min; at 10 µM; stronger effect = lower value.
Assay [6] has as its target Alpha-2C adrenergic receptor (Homo sapiens) (UniProt P18825). Briefly: compounds altering alpha2C-coupled GIRK flux – cell-based, HEK293 alpha2C/GIRK1/2, thallium flux, primary screen (AID 624).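 Further: slope of fluorescence ratio to pre-addition baseline per second over 15 to 24 s.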 Conditions: thallium flux BTC fluorescence, at 10 µM, actives lie on both sides.
Assay [7] can be described thus: blockers of RIG-like receptor reporter activation – cell-based, Sendai virus stimulus, luciferase, 10K MLSCN set, TLR/RLR signaling modifier project, primary screen (AID 602276;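 active means inhibition at or above 50% at 10 µM; inactive means inhibition below 50%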;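 further: firefly luciferase from ISG56 promoter only with Renilla not read in this screen; 0% = Sendai virus plus DMSO and 100% = medium plus DMSO without virus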). Conditions: HEK293 RL24 IRF3 luciferase reporter, at 10 µM, stronger effect = higher value.
Assay [8] can be described thus: TLR3 IRF3 reporter activation blockers – cell-based, poly I:C stimulus, luciferase, 10K MLSCN set, primary screen (AID 602277;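 active means inhibition of the reporter signal at or above 50%; inactive means inhibition below 50%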). The note with it: HEK293-TLR3 RL24 IRF3 luciferase reporter, at 10 µM, stronger effect = higher value.

SMILES strings stand for the structures. Calls of active or inactive are those of the source.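 How the source made its calls, unless noted: active means fluorescence slope after compound addition differing from the mean of all screened samples at 99.7% confidence, in either direction; inactive means the rest.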

Sequence of Alpha-2C adrenergic receptor (Homo sapiens) (P18825 whole entry, looked up): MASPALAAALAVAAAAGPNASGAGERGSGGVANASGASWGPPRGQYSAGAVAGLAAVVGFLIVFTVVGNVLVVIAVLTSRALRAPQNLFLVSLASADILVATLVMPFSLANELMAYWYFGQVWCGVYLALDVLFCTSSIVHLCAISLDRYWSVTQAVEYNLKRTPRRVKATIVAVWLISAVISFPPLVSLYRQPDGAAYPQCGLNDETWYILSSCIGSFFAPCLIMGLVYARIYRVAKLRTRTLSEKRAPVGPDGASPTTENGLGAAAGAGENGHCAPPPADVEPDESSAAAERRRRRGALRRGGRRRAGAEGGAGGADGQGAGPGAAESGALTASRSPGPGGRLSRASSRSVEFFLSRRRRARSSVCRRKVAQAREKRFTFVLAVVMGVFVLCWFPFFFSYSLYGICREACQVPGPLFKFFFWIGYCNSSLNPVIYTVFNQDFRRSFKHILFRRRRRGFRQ
Sequence of Voltage-gated potassium channel subunit beta-2 (Rattus norvegicus) (P62483 whole entry, looked up): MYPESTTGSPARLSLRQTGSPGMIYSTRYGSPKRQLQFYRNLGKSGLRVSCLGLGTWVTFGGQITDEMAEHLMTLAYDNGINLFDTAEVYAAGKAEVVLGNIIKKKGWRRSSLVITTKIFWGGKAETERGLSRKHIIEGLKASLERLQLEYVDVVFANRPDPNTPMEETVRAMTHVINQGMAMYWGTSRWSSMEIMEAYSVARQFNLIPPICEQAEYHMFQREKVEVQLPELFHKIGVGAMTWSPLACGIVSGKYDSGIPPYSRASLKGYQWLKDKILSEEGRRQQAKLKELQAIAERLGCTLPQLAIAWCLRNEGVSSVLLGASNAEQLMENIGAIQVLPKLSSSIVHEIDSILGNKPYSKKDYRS

Turning to `CCOC(=O)C1CCCN(CC(=O)NC2CC2)C1` (stereo not drawn), the cell count in assay [1] is 446. Besides, the inhibition (in general, the drop in the measured response relative to a control, in per cent) in assay [1] was 1.1% (inactive); in assay [3], -23.9% (inactive); in assay [7] it was 13.3% (inactive); in assay [8] it was 15.3% (inactive). Further, in assay [2], the inhibition of aggregation was -11.4% (inactive). Besides, the values for the nuclei count in assay [2] and in assay [3] were 98.9% and 101%, respectively. Further, the fluorescence slope in assay [4] is -0.318 (inactive). In addition, in assay [5], the NADPH fluorescence slope was -7.1e-05 (inactive). The slope in assay [6] was 0.00531 (inactive).

As to `CCOC(=O)c1[nH]c(CSc2nnc(-c3ccc(OC)cc3)o2)c(C(=O)OCC)c1C`, the cell count in assay [1] was 609. Moreover, the inhibition in assay [1] is 1.4% (inactive); in assay [3], -39.2% (inactive); in assay [7], 7.64% (inactive); in assay [8] it was 24.1% (inactive). The inhibition of aggregation in assay [2] is -12.6% (inactive). The nuclei count in assay [2] is 124%; in assay [3] it was 119%. The fluorescence slope in assay [4] was -0.304 (inactive). The NADPH fluorescence slope in assay [5] is -5.8e-05 (inactive). Moreover, the slope in assay [6] is 0.00625 (inactive).

For `COc1ccc(C2=NO[C@@H]3C(=O)N(c4ccc5c(c4)OCCO5)C(=O)[C@H]23)cc1OC`, the cell count in assay [1] amounted to 608. Further, the inhibition in assay [1] is -17.3% (inactive); in assay [3], 11.8% (inactive); in assay [7], -13.6% (inactive); in assay [8], 6.66% (inactive). Also, in assay [2], the inhibition of aggregation is -8.9% (inactive). The nuclei count is 111% in assay [2] and 98.1% in assay [3]. Moreover, the fluorescence slope in assay [4] was -0.541 (inactive). The NADPH fluorescence slope in assay [5] was 8.6e-06 (inactive). Further, the slope in assay [6] is 0.0052 (inactive).

Turning to `O=C(O)c1ccc(COc2ccc(Cl)cc2)o1`, the cell count in assay [1] was found to be 262. Moreover, the inhibition is -3.3% (inactive) in assay [1], -24% (inactive) in assay [3], -14.7% (inactive) in assay [7] and -60.9% (inactive) in assay [8]. The inhibition of aggregation in assay [2] is 10.6% (inactive). Also, the nuclei count in assay [2] was found to be 81%; in assay [3] it was 88.3%. Further, the fluorescence slope in assay [4] is -0.49 (inactive). Besides, the NADPH fluorescence slope in assay [5] was -3e-05 (inactive). Also, the slope in assay [6] is 0.00685 (inactive).

Regarding `COc1c(C(=O)Nc2c(C)n(C)n(-c3ccccc3)c2=O)ccc2ccccc12`, in assay [1], the cell count amounted to 239. The inhibition was -1.7% (inactive) in assay [1], -68.7% (inactive) in assay [3], 6.79% (inactive) in assay [7] and 11.2% (inactive) in assay [8]. Further, the inhibition of aggregation in assay [2] was 16.4% (inactive). Besides, the nuclei count in assay [2] worked out at 63.2%; in assay [3], 117%. The fluorescence slope in assay [4] is -0.512 (inactive). Further, in assay [5], the NADPH fluorescence slope is -3.9e-05 (inactive). Further, the slope in assay [6] was 0.00486 (inactive).

Take `COc1ccc(N2CCN(C(c3cccs3)c3nnnn3C3CCCC3)CC2)cc1` (stereo not drawn): the cell count in assay [1] came to 219. In addition, the inhibition is 12.7% (inactive) in assay [1], -10.3% (inactive) in assay [3], 1.77% (inactive) in assay [7] and 11.1% (inactive) in assay [8]. Further, in assay [2], the inhibition of aggregation is 1.6% (inactive). The nuclei count is 104% in assay [2] and 88.2% in assay [3]. Further, the fluorescence slope in assay [4] is -0.614 (inactive). For the same molecule, the NADPH fluorescence slope in assay [5] is -1.5e-08 (inactive). For the same molecule, in assay [6], the slope was 0.00587 (inactive).

With `C=CCNC(=O)CN(c1cccc(Br)c1)S(C)(=O)=O`, the cell count in assay [1] stood at 322. Besides, the inhibition was -0.5% (inactive) in assay [1], 21.4% (inactive) in assay [3], 8.3% (inactive) in assay [7] and 14.4% (inactive) in assay [8]. Moreover, the inhibition of aggregation in assay [2] is 13.9% (inactive). In addition, the nuclei count came to 95.4% in assay [2] and 115% in assay [3]. For the same molecule, the fluorescence slope in assay [4] is -0.509 (inactive). Moreover, the NADPH fluorescence slope in assay [5] was 2.5e-05 (inactive). In assay [6], the slope is 0.00557 (inactive).

For `C=CCn1c(SCC2=C(C(=O)OCC)C(C)NC(=O)N2)nnc1C1CCCCC1` (stereo not drawn), in assay [1], the cell count was 468. Further, the inhibition in assay [1] was 6% (inactive); in assay [3] it was -85.9% (inactive); in assay [7] it was 14.6% (inactive); in assay [8], 27.1% (inactive). Also, the inhibition of aggregation in assay [2] is 4.5% (inactive). In addition, the results for the nuclei count in assay [2] and in assay [3] were 113% and 121%, respectively. In addition, in assay [4], the fluorescence slope is -0.469 (inactive). Also, in assay [5], the NADPH fluorescence slope is 5.7e-05 (inactive). Further, in assay [6], the slope was 0.00672 (inactive).

For the molecule `COc1cc(-c2nnc(SCc3c(F)cccc3Cl)o2)cc(OC)c1OC`, in assay [1], the cell count amounted to 803. In addition, the inhibition was 4.4% (inactive) in assay [1], 3.2% (inactive) in assay [3], -11.9% (inactive) in assay [7] and 1.41% (inactive) in assay [8]. Moreover, the inhibition of aggregation in assay [2] was 8.8% (inactive). In addition, the nuclei count is 103% in assay [2] and 106% in assay [3]. For the same molecule, in assay [4], the fluorescence slope was -0.493 (inactive). Further, the NADPH fluorescence slope in assay [5] is -1.6e-06 (inactive). For the same molecule, the slope in assay [6] was 0.00634 (inactive).

As for `COC(=O)CS(=O)(=O)c1nnc([C@H](Cc2ccccc2)NC(=O)OC(C)(C)C)o1`, the cell count in assay [1] turned out to be 493. Further, the inhibition is -8% (inactive) in assay [1], 38.4% (inactive) in assay [3], 15.1% (inactive) in assay [7] and 33.7% (inactive) in assay [8]. In addition, in assay [2], the inhibition of aggregation was 22% (inactive). The nuclei count in assay [2] came out at 84.1%; in assay [3] it was 89%. In addition, the fluorescence slope in assay [4] was -0.486 (inactive). The NADPH fluorescence slope in assay [5] is -5.6e-05 (inactive). The slope in assay [6] is 0.00353 (inactive).

Turning to `CC(=NCC1CCNCC1)C1=C(O)CC(C)(C)CC1=O`, the cell count in assay [1] was found to be 663. In addition, the inhibition in assay [1] was -11% (inactive); in assay [3], 12.1% (inactive); in assay [7], 4.83% (inactive); in assay [8], 23.6% (inactive). Further, the inhibition of aggregation in assay [2] was -14.1% (inactive). For the same molecule, the figures for the nuclei count in assay [2] and in assay [3] were 113% and 132%, respectively. Also, the fluorescence slope in assay [4] was -0.499 (inactive). Moreover, in assay [5], the NADPH fluorescence slope was 4e-06 (inactive). For the same molecule, the slope in assay [6] was 0.00593 (inactive).

As to `CCn1c(Cc2ccccc2)nnc1SCC(=O)Nc1cc(C)on1`, in assay [1], the cell count was 629. Moreover, the inhibition in assay [1] is -3.3% (inactive); in assay [3], -15.6% (inactive); in assay [7], -8.42% (inactive); in assay [8], 23% (inactive). Besides, the inhibition of aggregation in assay [2] is 5.6% (inactive). Further, the nuclei count in assay [2] stood at 102%; in assay [3], 112%. Also, the fluorescence slope in assay [4] was -0.513 (inactive). In addition, the NADPH fluorescence slope in assay [5] was -3.3e-05 (inactive). The slope in assay [6] is 0.0074 (inactive).

Regarding `c1cnc2c(SCc3ccc(-c4nnco4)cc3)cccc2c1`, the cell count in assay [1] is 431. Moreover, the inhibition in assay [1] is 11.7% (inactive); in assay [3], -23.1% (inactive); in assay [7], -53.9% (inactive); in assay [8], -92.3% (inactive). Besides, the inhibition of aggregation in assay [2] is -3.7% (inactive). Besides, the nuclei count came out at 100% in assay [2] and 107% in assay [3]. The fluorescence slope in assay [4] was -0.586 (inactive). In addition, the NADPH fluorescence slope in assay [5] is -4.6e-06 (inactive). Moreover, the slope in assay [6] was 0.00482 (inactive).
